Results reported in the supplement of paper PMC4022240.
± gives the standard deviation.

Columns and labels:
Assay in all cases: peptide microarray binding signal (635 nm), min-max normalized on array (fraction of array maximum); higher = stronger binding
[1] = molecular target: T1, HaloTag-ATRX ADD domain (163-292)
T1 chain: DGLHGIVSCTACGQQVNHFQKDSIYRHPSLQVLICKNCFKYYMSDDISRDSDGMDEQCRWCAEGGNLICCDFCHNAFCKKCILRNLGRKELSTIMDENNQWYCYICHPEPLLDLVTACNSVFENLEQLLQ
Outline: (§1)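 Arrays carried histone 13-mer peptide–cellulose conjugates printed in triplicate on nitrocellulose alongside a Cy3 tracer. After overnight blocking at 4°C, they were incubated for 1 h at 4°C with biotin-labelled HaloTag reader fusions (10 nM to 1 μM) plus streptavidin-Alexa Fluor 647, or with rabbit histone antibodies (1:10,000 to 1:2,000) plus anti-rabbit Alexa 647. Scanning on an Axon GenePix 4000B used 635 nm for signal and 532 nm for misprints. The binding signal reported is each triplicate's mean spot intensity after per-library min-max scaling.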

[2] = molecular target: HaloTag-ING2 PHD (mouse Ing2 200-280)
Outline: as §1

[3] = molecular target: anti-H3K4me3 antibody ab8580
Outline: as §1

[4] = molecular target: anti-H3K9me3 antibody ab8898
Outline: as §1

[5] = peptide region: H3 20-32, peptide modifications: H3K23me1, binder concentration: 1:2,000 dilution
[6] = peptide region: H3 20-32, peptide modifications: H3K23me1, binder concentration: 1:10,000 dilution
[7] = peptide region: H3 20-32, peptide modifications: H3K23me1 H3K27ac, binder concentration: 1:2,000 dilution
[8] = peptide region: H3 20-32, peptide modifications: H3K23me1 H3K27ac, binder concentration: 1:10,000 dilution
[9] = peptide region: H3 20-32, peptide modifications: H3K23me1 H3K27me3, binder concentration: 1:2,000 dilution
[10] = peptide region: H3 20-32, peptide modifications: H3K23me1 H3K27me3, binder concentration: 1:10,000 dilution
[11] = peptide region: H3 11-23, peptide modifications: H3R17me2s H3K18ac, binder concentration: 1:2,000 dilution
[12] = peptide region: H3 11-23, peptide modifications: H3R17me2s H3K18ac, binder concentration: 1:10,000 dilution
[13] = peptide region: H3 20-32, peptide modifications: H3K23ac H3K27me3, binder concentration: 1:2,000 dilution
[14] = peptide region: H3 20-32, peptide modifications: H3K23ac H3K27me3, binder concentration: 1:10,000 dilution

LATKAARKSAPAT [H3 20-32 L A T Kme A A R K S A P A T]
peptide microarray binding signal ([1]; peptide region: H3 20-32, peptide modifications: H3K23me1, binder concentration: 50 nM): 0.0042 ± 0.00011
peptide microarray binding signal ([1]; peptide region: H3 20-32, peptide modifications: H3K23me1, binder concentration: 500 nM): 0.00714 ± 0.00042
peptide microarray binding signal ([2]; peptide region: H3 20-32, peptide modifications: H3K23me1, binder concentration: 10 nM): 0.0107 ± 0.00011
peptide microarray binding signal ([2]; peptide region: H3 20-32, peptide modifications: H3K23me1, binder concentration: 100 nM): 0.0176 ± 0.00097
peptide microarray binding signal [3, 5]: 0.00564 ± 0.0011
peptide microarray binding signal [3, 6]: 0.0116 ± 0.0039
peptide microarray binding signal [4, 5]: 0.00267 ± 0.00032
peptide microarray binding signal [4, 6]: 0.00242 ± 0.00013

LATKAARKSAPAT [H3 20-32 L A T Kme A A R Kac S A P A T]
peptide microarray binding signal ([1]; peptide region: H3 20-32, peptide modifications: H3K23me1 H3K27ac, binder concentration: 50 nM): 0.0232 ± 0.00051
peptide microarray binding signal ([1]; peptide region: H3 20-32, peptide modifications: H3K23me1 H3K27ac, binder concentration: 500 nM): 0.0506 ± 0.0021
peptide microarray binding signal ([2]; peptide region: H3 20-32, peptide modifications: H3K23me1 H3K27ac, binder concentration: 10 nM): 0.058 ± 0.0036
peptide microarray binding signal ([2]; peptide region: H3 20-32, peptide modifications: H3K23me1 H3K27ac, binder concentration: 100 nM): 0.0801 ± 0.006
peptide microarray binding signal [3, 7]: 0.0267 ± 0.0037
peptide microarray binding signal [3, 8]: 0.0268 ± 0.003
peptide microarray binding signal [4, 7]: 0.0161 ± 0.0018
peptide microarray binding signal [4, 8]: 0.0113 ± 0.0012

LATKAARKSAPAT [H3 20-32 L A T Kme A A R Kme3 S A P A T]
peptide microarray binding signal ([1]; peptide region: H3 20-32, peptide modifications: H3K23me1 H3K27me3, binder concentration: 50 nM): 0.005266 ± 3.8e-05
peptide microarray binding signal ([1]; peptide region: H3 20-32, peptide modifications: H3K23me1 H3K27me3, binder concentration: 500 nM): 0.00848 ± 0.00016
peptide microarray binding signal ([2]; peptide region: H3 20-32, peptide modifications: H3K23me1 H3K27me3, binder concentration: 10 nM): 0.0135 ± 0.00027
peptide microarray binding signal ([2]; peptide region: H3 20-32, peptide modifications: H3K23me1 H3K27me3, binder concentration: 100 nM): 0.01991 ± 8.1e-05
peptide microarray binding signal [3, 9]: 0.0287 ± 0.0026
peptide microarray binding signal [3, 10]: 0.0313 ± 0.0019
peptide microarray binding signal [4, 9]: 0.078 ± 0.0011
peptide microarray binding signal [4, 10]: 0.0363 ± 0.0019

TGGKAPRKQLATK [H3 11-23 T G G K A P Rme2s Kac Q L A T K]
peptide microarray binding signal ([1]; peptide region: H3 11-23, peptide modifications: H3R17me2s H3K18ac, binder concentration: 50 nM): 0.00658 ± 0.00084
peptide microarray binding signal ([1]; peptide region: H3 11-23, peptide modifications: H3R17me2s H3K18ac, binder concentration: 500 nM): 0.0081 ± 0.0003
peptide microarray binding signal ([2]; peptide region: H3 11-23, peptide modifications: H3R17me2s H3K18ac, binder concentration: 10 nM): 0.00776 ± 0.00012
peptide microarray binding signal ([2]; peptide region: H3 11-23, peptide modifications: H3R17me2s H3K18ac, binder concentration: 100 nM): 0.0133 ± 0.00095
peptide microarray binding signal [3, 11]: 0.00415 ± 0.00025
peptide microarray binding signal [3, 12]: 0.00468 ± 0.00016
peptide microarray binding signal [4, 11]: 0.00156 ± 4.6e-05
peptide microarray binding signal [4, 12]: 0.001441 ± 1.4e-05

LATKAARKSAPAT [H3 20-32 L A T Kac A A R Kme3 S A P A T]
peptide microarray binding signal ([1]; peptide region: H3 20-32, peptide modifications: H3K23ac H3K27me3, binder concentration: 50 nM): 0.006363 ± 3.7e-05
peptide microarray binding signal ([1]; peptide region: H3 20-32, peptide modifications: H3K23ac H3K27me3, binder concentration: 500 nM): 0.00867 ± 0.00016
peptide microarray binding signal ([2]; peptide region: H3 20-32, peptide modifications: H3K23ac H3K27me3, binder concentration: 10 nM): 0.0207 ± 0.00046
peptide microarray binding signal ([2]; peptide region: H3 20-32, peptide modifications: H3K23ac H3K27me3, binder concentration: 100 nM): 0.0281 ± 0.00085
peptide microarray binding signal [3, 13]: 0.0464 ± 0.0087
peptide microarray binding signal [3, 14]: 0.044 ± 0.0054
peptide microarray binding signal [4, 13]: 0.253 ± 0.019
peptide microarray binding signal [4, 14]: 0.122 ± 0.0084
